Whole data set: some 25,000 sequences, median “ln(normalized median fluorescence intensity)” near 7.1, cut for the highest 2% near 10. Many of the other results were omitted from the sample, so the highest values are more common in it than they were.
tested on: PfSIP2 AP2 domain 1 (GST-tagged); assay: gcPBM binding intensity (ln(normalized median fluorescence intensity)); higher = stronger DNA binding
Procedure, shortened: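 After 1 h on an Agilent 4 × 180k array of primer-extended double-stranded 36-bp intergenic genomic probes and negative controls, bound GST-tagged P. falciparum DNA-binding domains were detected with Alexa488 anti-GST antibody and scanned at 488 nm. The domains had been expressed in E. coli, and binding took place in 1× PBS with 1% milk, 0.2 mg/ml BSA, 0.5% salmon testes DNA and 0.03% Triton X-100. Binding intensity is the highest Masliner-normalised natural-log median intensity across replicate spots of either probe orientation.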

Sequence | gcPBM binding intensity (ln)
TATTTATTTATGTGTTGTACAAATAAATAGAGGTAT [XGTACX_site6408] | 7.35
TAATCATAACTTGATACGCACACGTTATATAAATAA [CACACA_site1579] | 7.02
TTTGTAACTTCTTTCACACATATATATATATATATA [CACACA_site5603] | 9.76
AACTGTAAAAAATATAAACACACATAGAAATATATA [CACACA_site8002] | 7.01
TATATATATATATAATGTACTTATATTTTTTTGAGG [XGTACX_site2638] | 9.46
ACAAAATAAACCACGTGTACAAATTTATAATGTGTA [XGTACX_site1153] | 7.21
TAATTCTAAATAAATGTACACACAAAAATAAATGTA [CACACA_site8509] | 7.02
AAAAGTAACAAAGCTACACACATTTAAATAAACATA [CACACA_site1421] | 6.94
AAAAAAAAAAAAAATACACACATATTTTATAGGGGA [CACACA_site3261] | 7.19
AAAAAACACGCGCACACACACACACGCGCCCACATA [CACACA_site7106] | 7.16
TTTAATTGATAATGAAGACAATTATATGCATCCAAA [TGCATGCA_negctrl_site138] | 6.79
ATATGTATATATATTTGTACGTAAAATGAAATCTAA [XGTACX_site213] | 7.45
TAATGGATTATACGTGCACACATATATACAAATAAA [CACACA_site8116] | 10.5
TAATTACACTTTAAAAGTACATATATAATAACATTA [XGTACX_site379] | 7.04
TATTGAATAAAATGCACACGCATGCGTTATTTATTA [CACACA_site3479] | 6.9
TATATATTGTTATATACACACATGTATTTAAAAAAT [CACACA_site5737] | 6.91
AAAAAAAAAATTTTCGTGCACATAAGAAAATTTAAA [GTGCAC_site9788] | 9.36
ATAAATAAAACAACAGTGCAATAAAATTAGTTGAGG | 7.5
TTTTAGCACTTATTATAAGATATCAAAAAGATGGGT [XGTACX_negctrl_site325] | 7.32
TATTGTTCTTATTTAGTGCATATATAATATAATATA [GTGCAC_site9827] | 9.38
ATTATGCACCAACACACACACACACTCCTAAAAAAT [CACACA_site8822] | 11.1
ATTGTGCACTTATATGCACACATTTTAGTTTTTTTT [CACACA_site2028] | 10.6
TGATATTATTATAAGGTGCTTAAAAATAAAGATAAT [GTGCAC_site9539] | 7.78

Sequence | gcPBM binding intensity (ln)
GATGTTTCTATTTTAGTGCATTTTAAATAAATAAAT | 9.4
ATTTTTCTAAAATACTGTACAAAGGTGCATAAAAAG [XGTACX_site4425] | 11.5
AATGTACACGCACCCACACACAAACAAATATAAATA [CACACA_site7319] | 10.3
ATAACATTCATATTCACACAAAAATATACTACATAG [CACACA_site4529] | 7.09
TGAGCACAAATACAGGTGCATATAAAATATATGACG | 10.5
AATATATTTTCCTGCAAACACACATATAAATGTGTA [CACACA_site532] | 6.96
ATATATTGCACTTTTTGTACATAATGAAAAATTTTT [XGTACX_site8223] | 8.1
TATCTTCATATATGGTGTACAGATTTTTTTTTTTTT [XGTACX_site5545] | 7.26
ATGTTAATTAATGAGGTGCATTGAATATTTCAATAA | 10.6
TTCTATTTTTTAAAAGTGCATATTATAAATATATAT | 9.04
ACATATATATATATTACACACACACTAATAAAATAA [CACACA_site7920] | 7.24
ACCTATATAAGTTATACACACAAATATAGATATATA [CACACA_site7356] | 7.06
TGAACACACGAGCACACACACACATCTATATTTATA [CACACA_site6607] | 7.22
ATAAAAATTGATTATACACACGCGCACCCACAACAA [CACACA_site3536] | 11.2
AAATAAAAAGGGTGCACACAAAAATATATATATATA [CACACA_site1728] | 12.4
AATTTATAAATAATTAATTTGATAAATTATAAAGGG [GTGCAC_negctrl_site544] | 7.02
TATAAGGCAATAATAGTGCACTAAGATATATAATGA | 10.6
TTATTTTATTTAGGGTGTACCCAATTTTTCCATATG [XGTACX_site4957] | 6.78
AAGATTAGGTTAATTAGTACTTATTATATTGTAATG [XGTACX_site3653] | 6.85
TCTTTTTTTTTTTTTTTTTTTTTTTATTTATTCATA [CACACA_negctrl_site1827] | 6.85
CATGTATTTTATATTACACACTAATATTATATATAT [CACACA_site1508] | 7.51
AAAAATAAAGAAACAGGTACGCATATATTAAGATAT [XGTACX_site8097] | 7
ATATAATCAACTGCAAAGGTTTAAAAGGAAAAAATA [CACACA_negctrl_site989] | 6.79

Sequence | gcPBM binding intensity (ln)
ATATTTATTTGTTAGTGTACATACATATATATATAT [XGTACX_site1347] | 9.24
ACATATATGTATAATACACACACTAATATATAATTG [CACACA_site1966] | 7.15
GTGTGCAAAAATTGTTGTACATTATATATAAAAAAA [XGTACX_site3246] | 7.79
GATTTTTAAAATATCACACATAAAAAAAAAAAAAAA [CACACA_site5516] | 6.96
TAAAATAATATTTATGTGCACATATAATTATTAATT | 8.71
TATTATTAATATGTATGGTTGTAATCTGTGTCTCCT [TGCATGCA_negctrl_site190] | 7.12
CATTTTATTCTATATGCATGTTAAAAAATGTGTTGA [TGCATGCA_site128] | 7.12
ATAATTATTTAATATATATATATTATTTCGAATGTT [GTGCAC_negctrl_site688] | 7.03
GGATAAGAGGCATATACACACAATTTAAAAAAATAA [CACACA_site4657] | 7.15
ATACGATTGCAGTCAAAAAGGAAAATATAAAAAAAG [XGTACX_negctrl_site124] | 7.29
TTTTTAAAATATTTAACACACAATTATAATGCATAA [CACACA_site3932] | 7.23
TGGGAAAAAATATATGCACACCCCCCAAAAAAAAAA [CACACA_site8696] | 10.8
ATATAGGTAAAAAGTATACACACGTTGACACATTCT [CACACA_site1199] | 6.95
GAAAAATTAAAAATAACACACACATATATATATTTA [CACACA_site8896] | 6.98
TGTCTTGTAAATTATTGTACTATTTAAAGTATACAA [XGTACX_site7864] | 7.21
TATATATATATGTGCACACATAATAAAAAAAAAAAT [CACACA_site3831] | 9.49
ATTTTTTTTTCTTTCGCACACGTGAAAGAATTTCTA [CACACA_site2052] | 7.13
ACATATGGCACATATGTACACACGTATAGATAATAT [CACACA_site2024] | 7.19
AATATACATAACAAGGTGCAAAAAATATTGTTCATA [GTGCAC_site9499] | 10.9
AAAAAAAAAAAAAACACACACACACGCACATATACA [CACACA_site7288] | 7.66
TATATATTCATAAAGTGTACATGTTTATATATATAT [XGTACX_site7585] | 8.48
GATTTTAATGGGTGTACACATTTATTTATATAAAGT [CACACA_site5317] | 7.54
TGAATTATAAATTATAGTACTTTATAATATGAACAT [XGTACX_site2317] | 6.81

Sequence | gcPBM binding intensity (ln)
ATAAATGAACAAGTGGCACACACACCGTATAACTAA [CACACA_site9047] | 6.91
TTTTTTATAAATCAAATGAAAAATAAACTATTCAGA [CACACA_negctrl_site1568] | 6.59
TAAAATAATTTATGCATACACACATATATATATATA [CACACA_site4021] | 9.23
TTTTTTTGTTTTGTTTTTTTTTTTTTTTTTTTTTTG [CACACA_negctrl_site570] | 6.76
AAAACAATAATATACTGTACATATATATAATAACAT [XGTACX_site6188] | 7.13
ATGATATATTTAATAGTGCACTAATTAAAATTATTA [GTGCAC_site9418] | 11
AATTTTTTTTTTTTTTTTTCTTTTGTAATAAACCAT [XGTACX_negctrl_site334] | 6.92
AATAATGAAAAATCAAATAACCTAAATTACAACTGT [XGTACX_negctrl_site65] | 6.91
AAAAAAAAATTATTCACACATATATATATATATATA [CACACA_site5579] | 9.38
TATTATATTCTGCTTACACACATATATATATATATA [CACACA_site3060] | 9.32
TGTATGTATAATTGAGTGCACAGAAAAAAAAAAGAA | 10.5
ATATAAAAATACAGGTGTACATTTTTTCATATTTAT [XGTACX_site6959] | 7.18
TATTATTTTTCATATGCATGCAAAAATAAAAAAATA [TGCATGCA_site350] | 7.05
TTAATATAATTAAAATGTACTTATTTGTAAACATTA [XGTACX_site6313] | 6.78
CTTATTTTGTTATAAGTGCATTTTTTAAAATTTCTT | 9.64
TTTTTTTTTTTTTCAAGTACATATATATATATATAA [XGTACX_site2098] | 7.58
TATATATATATATATATATATATGTATGTGCATTTA [TGCATGCA_negctrl_site53] | 9.08
AATATTTATGGGTGCACACAAACATACATATATATA [CACACA_site3395] | 11.8
TTTTTCTCTTTAAGGTGTACAATAATACAGTAACCA [XGTACX_site300] | 7.44
CCTTTATAAAAAAGTAGTACACAATGAATTTATAAT [XGTACX_site5523] | 7.1
TGATGATATAAAAACACACACATATAACATAATACT [CACACA_site6687] | 7.04
